Results taken from PubChem BioAssay (NCATS).
Results filed as inconclusive are left out. Unmarked numbers belong to inactive results. Calls follow the shape of the dose curve; as a rule, active = well fitted cell-killing curve with a large enough effect; inconclusive = small, poorly fitted or top-dose-only effect, or effect the other way; inactive = no such curve, though single readings can be large or run the other way. Peptide text beside a SMILES is read from it.

test: Quantitative highthroughput screen to assess conditional lethalithy of SEM cells grown in Human Plasma-Like Medium with dialyzed fetal bovine serum (HPLM+ds) (AID 1963882); details: SEM B-ALL cells in HPLM+ds, CellTiter-Glo viability, 48 h; series mostly up to 45.8 µM; viability: at the top concentration
How it was run: (§1)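 Each medium arm—HPLM with 10% dialyzed FBS, or RPMI1640 with 5 mM glucose and 10% untreated or dialyzed FBS—was screened against an 11-point, 3-fold compound titration for 48 h at 37 °C, with CellTiter-Glo luminescence as endpoint.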
Also: nearly all actives have a fitted effect of over 35% in size.

Compound	viability
Cn1c(N2CCCCS2(=O)=O)nc(C(=O)NCc2ccc(F)cc2)c(O)c1=O	90.8%
Nc1ccn([C@@H]2CS[C@H](CO)O2)c(=O)n1	115% [at 92.2 µM]
N[C@@H]1CONC1=O	110%
Cc1nc2c([nH]1)CCN(C(=O)c1ccc(NC(=O)c3ccccc3-c3ccccc3)cc1)c1ccccc1-2	100%
COC(=O)[C@H](Cc1ccccc1)NC(=O)[C@@H](N)CC(=O)O (H-Asp-Phe-OMe)	106%
CCC(C)(Oc1ccc(C2(c3ccc(OC(C)(CC)C(=O)O)cc3)CCCCC2)cc1)C(=O)O (configuration not stated)	80.1%
Nc1ccc(S(N)(=O)=O)cc1	100%
CNS(=O)(=O)CCc1ccc2[nH]cc(C3CCN(C)CC3)c2c1	105%
CCOCC(O)COc1ccc(NC(=O)CC[S+](C)C)cc1 (configuration not stated)	86.6%

test: Quantitative highthroughput screen to assess conditional lethalithy of SEM cells grown in RPMI1640 with unreated serum (RPMI+s) (AID 1963883); details: SEM B-ALL cells, CellTiter-Glo viability, 48 h; series mostly up to 45.8 µM; viability: at the top concentration;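 also: 100% = DMSO wells and 0% = empty wells without cells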
How it was run: as §1

Compound	viability
Cn1c(N2CCCCS2(=O)=O)nc(C(=O)NCc2ccc(F)cc2)c(O)c1=O	113%
Nc1ccn([C@@H]2CS[C@H](CO)O2)c(=O)n1	102% [at 92.2 µM]
N[C@@H]1CONC1=O	93.8%
Cc1nc2c([nH]1)CCN(C(=O)c1ccc(NC(=O)c3ccccc3-c3ccccc3)cc1)c1ccccc1-2	83.8%
COC(=O)[C@H](Cc1ccccc1)NC(=O)[C@@H](N)CC(=O)O (H-Asp-Phe-OMe)	102%
CCC(C)(Oc1ccc(C2(c3ccc(OC(C)(CC)C(=O)O)cc3)CCCCC2)cc1)C(=O)O (configuration not stated)	79.3%
Nc1ccc(S(N)(=O)=O)cc1	84.9%
CNS(=O)(=O)CCc1ccc2[nH]cc(C3CCN(C)CC3)c2c1	95.8%
CCOCC(O)COc1ccc(NC(=O)CC[S+](C)C)cc1 (configuration not stated)	80%

test: Quantitative highthroughput screen to assess conditional lethalithy of SEM cells grown in RPMI1640 with dialyzed fetal bovine serum (RPMI+ds) (AID 1963884); details: SEM B-ALL cells, RPMI+dialyzed FBS, CellTiter-Glo viability, 48 h; series mostly up to 45.8 µM; viability: at the top concentration;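 also: 100% = DMSO control wells and 0% = empty wells without cells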
How it was run: as §1

Compound	viability
Cn1c(N2CCCCS2(=O)=O)nc(C(=O)NCc2ccc(F)cc2)c(O)c1=O	90%
Nc1ccn([C@@H]2CS[C@H](CO)O2)c(=O)n1	102% [at 92.2 µM]
N[C@@H]1CONC1=O	85.6%
Cc1nc2c([nH]1)CCN(C(=O)c1ccc(NC(=O)c3ccccc3-c3ccccc3)cc1)c1ccccc1-2	87.6%
COC(=O)[C@H](Cc1ccccc1)NC(=O)[C@@H](N)CC(=O)O (H-Asp-Phe-OMe)	92.1%
CCC(C)(Oc1ccc(C2(c3ccc(OC(C)(CC)C(=O)O)cc3)CCCCC2)cc1)C(=O)O (configuration not stated)	86.4%
Nc1ccc(S(N)(=O)=O)cc1	85.6%
CNS(=O)(=O)CCc1ccc2[nH]cc(C3CCN(C)CC3)c2c1	88.7%
CCOCC(O)COc1ccc(NC(=O)CC[S+](C)C)cc1 (configuration not stated)	76%
